The record followed here is PubChem BioAssay (Tox21).

Inconclusive results are not listed. Unmarked numbers belong to inactive results. Activity calls are given as the source filed them. Unless noted, the call rests on the fitted dose curve; in most records, active means well fitted curve in the direction sought with a large enough effect in the repeat runs; inconclusive means weak or mixed curves; inactive means no such curve, though single readings can be large; an effect the other way counts as inactive or inconclusive.

Assay [1] in a line: qHTS assay to identify small molecule antagonists of the estrogen related receptor (ERR) signaling pathway from Tox21 library - cell viability counter screen (AID 1224834). Further: nearly all actives have a fitted effect of over 30% in size. The procedure, abridged: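 CellTiter-Fluor fluorescence, read after 30 min at 37 C, measures viability of ERR cells. Cells plated at 2,000/well and incubated 6 h before pin-tool compound addition, then exposed 17.5 hours at 37 C.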

Assay [2] has as its target Luciferin 4-monooxygenase (Photinus pyralis) (UniProt P08659). Briefly: qHTS assay to identify small molecule inhibitors of firefly luciferase (AID 1224835). Further: nearly all actives have a fitted effect of over 25% in size. Further: potency means the concentration at half of the fitted maximal effect. The procedure, abridged: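 Quantitative HTS format; KM concentrations of both substrates. Purified P. pyralis FLuc activity quantified from luminescence images.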
On the technique in general: In qHTS, concentration-response curves come from the screen itself.

Assay [3] can be described thus: qHTS assay to identify small molecule agonists of the constitutive androstane receptor (CAR) signaling pathway - cell viability counter screen (AID 1224836). Further: series mostly up to about 92 µM; nearly all actives have a fitted effect of over 45% in size. Put shortly:
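HepG2-CYP2B6-hCAR, 2500 cells/well, 4 h pre-incubation; cpd 15 conc + PK11195 0.75 uM final; 23 h, 37 C/5% CO2; CellTiter-Fluor, fluorescence.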

Assay [4] is described as follows: qHTS assay to identify small molecule antagonists of the constitutive androstane receptor (CAR) signaling pathway - cell viability counter screen (AID 1224837). Further: series mostly up to about 92 µM; nearly all actives have a fitted effect of over 45% in size. Put shortly:
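Cytotoxicity counter-screen: CellTiter-Fluor fluorescence after 23 h compound exposure (15-point qHTS) in double-stable HepG2-CYP2B6-hCAR cells, with 50 nM CITCO added.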

The target of assay [5] is Nuclear receptor subfamily 1 group I member 3 (Homo sapiens) (UniProt Q14994). Briefly: qHTS assay to identify small molecule antagonists of the constitutive androstane receptor (CAR) signaling pathway (AID 1224838).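 Further: HepG2 cells stably expressing hCAR with CYP2B6 luciferase reporter stimulated by CITCO; nearly all actives have a fitted effect of over 40% in size.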 The procedure, abridged:
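Antagonism measured as luciferase signal (ONE-Glo, 30 min, room temperature) in CAR-stimulated cells: HepG2-CYP2B6-hCAR double-stable line exposed 24 hr at 37 C to compound in a 15-point series plus 50 nM CITCO.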

Assay [6] has the same target. Description: qHTS assay to identify small molecule agonists of the constitutive androstane receptor (CAR) signaling pathway (AID 1224839). Further: nearly all actives have a fitted effect of over 15% in size. Further: potency means the concentration at half of the fitted maximal effect. Put shortly: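 HepG2-CYP2B6-hCAR cells, 2500/well, 4 h pre-incubation; compounds 15 conc.; PK11195 0.75 uM final; 24 h, 37 C/5% CO2; ONE-Glo luciferase read.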
A short description of assay [7]: qHTS assay to identify small molecule antagonists of the estrogen related receptor signaling pathway with the pleiotropic PPARgamma coactivator (PGC) from Tox21 10K library - cell viability counter screen (AID 1224840; active means well fitted cell-killing curve with a large enough effect in the repeat runs, not every such curve was filed as active; further: nearly all actives have a fitted effect of over 40% in size). The procedure, abridged: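 Counter-screen for cytotoxicity: after 17.5 h compound exposure at 37 C, CellTiter-Fluor reagent added to PGC/ERR cells for 30 min and fluorescence read. Cells were seeded at 2,000 per well 6 h before dosing.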

Assay [8] can be described thus: qHTS assay to identify small molecule agonists of the estrogen related receptor signaling pathway with the pleiotropic PPARgamma coactivator (PGC) from Tox21 10K library (AID 1224842). Further: nearly all actives have a fitted effect of over 15% in size. Put shortly:
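PGC/ERR reporter cells (NTP line) were seeded 2,000 per well, rested 6 h at 37 C/5% CO2, then pin-dosed with compounds in DMSO for 18 h at 37 C; luciferase read by One-Glo luminescence after 30 min at room temperature.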

Assay [9] is described as follows: qHTS assay to identify small molecule antagonists of the estrogen related receptor signaling pathway with the pleiotropic PPARgamma coactivator (PGC) from Tox21 10K library (AID 1224841; call rule not given here; further: series mostly up to about 92 µM; actives are mostly falling curves and most rising ones were filed inactive; nearly all actives have a fitted effect of over 50% in size). Put shortly:
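Luminescence (One-Glo, 30 min at room temperature) after 18 h compound treatment at 37 C of PGC/ERR reporter cells plated at 2,000 cells/well and settled 6 h beforehand.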

Luciferin 4-monooxygenase (Photinus pyralis), sequence (P08659 whole entry, looked up): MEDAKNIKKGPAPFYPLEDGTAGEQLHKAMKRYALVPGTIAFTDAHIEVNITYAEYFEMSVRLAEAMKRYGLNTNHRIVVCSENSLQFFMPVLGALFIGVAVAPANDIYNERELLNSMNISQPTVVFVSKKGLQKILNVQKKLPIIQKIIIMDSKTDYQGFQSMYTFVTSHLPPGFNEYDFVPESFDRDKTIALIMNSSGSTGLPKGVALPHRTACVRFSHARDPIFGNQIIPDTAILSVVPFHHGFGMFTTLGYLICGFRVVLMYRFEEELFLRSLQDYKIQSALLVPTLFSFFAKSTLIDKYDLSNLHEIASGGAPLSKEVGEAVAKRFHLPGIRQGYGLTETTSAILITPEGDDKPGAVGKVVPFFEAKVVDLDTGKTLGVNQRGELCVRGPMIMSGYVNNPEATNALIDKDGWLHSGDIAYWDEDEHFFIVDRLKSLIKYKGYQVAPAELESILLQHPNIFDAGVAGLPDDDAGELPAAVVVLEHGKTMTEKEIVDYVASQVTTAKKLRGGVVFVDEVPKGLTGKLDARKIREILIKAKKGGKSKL
Nuclear receptor subfamily 1 group I member 3 (Homo sapiens), sequence (Q14994 whole entry, looked up): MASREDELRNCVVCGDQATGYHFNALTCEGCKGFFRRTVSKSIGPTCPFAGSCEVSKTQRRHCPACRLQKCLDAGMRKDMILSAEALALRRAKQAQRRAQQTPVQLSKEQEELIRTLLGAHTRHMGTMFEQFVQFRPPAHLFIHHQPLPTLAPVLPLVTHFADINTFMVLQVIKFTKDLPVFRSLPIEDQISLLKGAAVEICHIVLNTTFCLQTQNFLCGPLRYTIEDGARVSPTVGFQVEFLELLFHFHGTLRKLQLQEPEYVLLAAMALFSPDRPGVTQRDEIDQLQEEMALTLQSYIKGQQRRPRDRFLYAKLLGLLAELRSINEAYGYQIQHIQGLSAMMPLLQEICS

`CCCCCCCCC(=O)Cl`: the Potency result in [1], in [2], in assay [3], in [4] and in assay [6] was “inactive” each time. The call in [5], in assay [7] and in assay [8] was inactive.
For the compound `Cc1c(I)c(=O)n(-c2ccccc2)n1C`, the Potency result in [1], in assay [2], in assay [3], in [4] and in assay [9] was “inactive” each time. Further, the result in [5], in assay [7] and in assay [8] was inactive.
As for `CCCC(=O)C(C)=O`, the Potency entry in assay [1], in [2], in assay [3], in [4], in [6] and in [9] was “inactive” each time. Also, the call in assay [5], in assay [7] and in assay [8] was inactive.
As for `C=C(C)C(=O)OCCOP(=O)(O)OCCOC(=O)C(=C)C`, the Potency result in assay [1], in assay [2], in assay [3], in assay [4], in assay [6] and in assay [9] was “inactive” throughout. Moreover, the compound was called inactive in assay [5], in [7] and in [8].
For `CC(C)(C)OC(=O)c1ccc(O)cc1`, the Potency result in assay [1], in assay [3], in [4] and in assay [9] was “inactive” in each case. Further, the Potency is 39.9 µM (active) in assay [2] and 24.3 µM (active) in assay [6]. Also, the compound was called inactive in assay [5], in assay [7] and in assay [8].
Regarding `C=C(C)C1CCC(C)(O)CC1` (stereo unspecified), the Potency result in assay [1], in [2], in [3] and in [4] was “inactive” each time. Besides, the compound was called inactive in [5] and in [7].
In the case of `C=Cc1ccccn1`, the Potency result in [1], in assay [2], in assay [3] and in assay [4] was “inactive” throughout. Also, the call in assay [5] and in assay [7] was inactive.
Regarding `BrCCCCCBr`, the Potency entry in [1], in assay [2], in assay [3], in assay [4], in [6] and in assay [9] was “inactive” each time. Also, the call in [5], in assay [7] and in assay [8] was inactive.
With `c1ccc2nccnc2c1`, the Potency entry in [1], in [2], in assay [3] and in assay [4] was “inactive” in each case. Further, the compound was classed as inactive in [5] and in assay [7].
Regarding `CCc1ccc(C=O)cc1`, the Potency entry in assay [1], in [2], in assay [3], in [4], in [6] and in assay [9] was “inactive” throughout. For the same compound, the result in assay [5], in assay [7] and in assay [8] was inactive.
`COc1cc(NS(=O)(=O)c2ccc(N)cc2)nc(OC)n1`: the Potency entry in [1], in assay [2], in [3], in assay [4], in [6] and in assay [9] was “inactive” throughout. For the same compound, the call in assay [5] and in [8] was inactive.
`CC(=O)/C=C/C1C(C)=CCC(C)C1(C)C` (stereo unspecified): the Potency result in [1], in assay [2], in assay [3], in assay [4], in assay [6] and in assay [9] was “inactive” in each case. Also, the outcome in assay [5] and in assay [8] was inactive.
On to `Cc1ccsc1/C=C/C1=NCCCN1C`, for which the Potency result in [1], in assay [2], in assay [3], in assay [4] and in [9] was “inactive” each time. In addition, the outcome in assay [5], in assay [7] and in assay [8] was inactive.
For `COC(=O)CCc1ccc(OCC(O)CNC(C)C)cc1` (stereo unspecified), the Potency result in assay [1], in [2], in assay [3], in assay [4], in [6] and in [9] was “inactive” throughout. Moreover, the compound was classed as inactive in [5], in assay [7] and in [8].
For the compound `O=C(O)c1cc(Cl)cc([N+](=O)[O-])c1Cl`, the Potency result in [1], in [2], in assay [3], in [4], in assay [6] and in [9] was “inactive” throughout. For the same compound, the result in [5] and in assay [8] was inactive.
Consider `CCCCCCOC(=O)CC`, for which the Potency result in assay [1], in assay [2], in assay [3], in assay [4] and in assay [9] was “inactive” throughout. Also, the outcome in assay [5], in assay [7] and in assay [8] was inactive.
Take `CC(C)(C)c1nnc(NS(=O)(=O)c2ccc(N)cc2)s1`: the Potency result in [1], in assay [2], in [3] and in [4] was “inactive” each time. Besides, the outcome in [5] and in assay [7] was inactive.
On to `C[Si](C)(C)C`, for which the Potency entry in [1], in [2], in assay [3], in [4], in assay [6] and in assay [9] was “inactive” in each case. Also, the outcome in assay [5], in assay [7] and in assay [8] was inactive.
As for `CCNC(=O)C1CC(C)CCC1C(C)C` (stereo unspecified), the Potency entry in assay [1], in assay [2], in assay [3], in assay [4], in assay [6] and in assay [9] was “inactive” in each case. The compound was called inactive in [5], in assay [7] and in assay [8].
On to `CCCCCCCCC1CCC(=O)O1` (stereo unspecified), for which the Potency result in assay [1], in [2], in assay [3], in assay [4] and in assay [9] was “inactive” each time. For the same compound, the compound was called inactive in assay [5], in [7] and in assay [8]. The Potency in assay [6] was 30.6 µM (active).
On to `ClCCCl`, for which the Potency entry in assay [1], in assay [2], in assay [3], in [4] and in [6] was “inactive” each time. For the same compound, the call in [5] and in assay [8] was inactive.
In the case of `CC(=O)c1sc(C)nc1C`, the Potency entry in assay [1], in assay [2], in assay [3], in assay [4], in assay [6] and in assay [9] was “inactive” each time. The result in assay [5], in assay [7] and in assay [8] was inactive.
With `CC(C(=O)O)c1ccc2c(c1)CC(=O)c1ccccc1S2` (stereo unspecified), the Potency result in assay [1], in assay [2], in assay [3], in assay [4] and in assay [9] was “inactive” throughout. Also, the compound was called inactive in assay [5], in assay [7] and in [8].
As for `COc1ccc(OC)c(Cl)c1`, the Potency result in assay [1], in [2], in assay [3], in assay [4] and in [9] was “inactive” throughout. Moreover, the result in assay [5], in assay [7] and in [8] was inactive.
In the case of `COc1ccc2nc(SCc3ncc(C)c(OC)c3C)[nH]c2c1`, the Potency entry in [1], in assay [3], in [4] and in [9] was “inactive” throughout. Also, the Potency in [2] is 13.8 µM (active). Further, the compound was classed as inactive in [5], in [7] and in [8].
`O=C(O)CCSSCCC(=O)O`: the Potency result in assay [1], in assay [2], in [3] and in [4] was “inactive” throughout. Besides, the compound was classed as inactive in assay [5] and in assay [7].
Turning to `CN=C(NC#N)Nc1ccc(C2=NNC(=O)CC2C)cc1` (stereo unspecified), the Potency result in assay [1], in assay [2], in assay [3], in assay [4], in [6] and in assay [9] was “inactive” in each case. Also, the outcome in assay [5], in [7] and in [8] was inactive.
